Reference: ChEMBL document CHEMBL3988442, “University of Dundee, Small-Polar-MMV Screening Library” (2021)

biological target: AMP-activated protein kinase, AMPK (Homo sapiens) (UniProt P54646+O43741+P54619+Q9UGJ0+Q9Y478+Q13131+Q9UGI9); assay: AMP-dependent Kinase enzyme assay. An in vitro enzyme assay that detects ADP turnover that is directly proportional to AMPK activity. This uses naive AMPK that is activated during the assay with MK-8722; assay type: functional; design: scale not given: direction of the effect not stated beside the values; conditions: 30 µM

SMILES	Percent Effect
CNC(=O)CNC(=O)NCc1cc2c(s1)CCC(C)(C)C2	-2.89%
CCN(C(=O)CN1CCCC1c1c(C)nn(C)c1OC)C1CC1 (stereo not drawn)	3.98%
Cc1nc(C(C)C)sc1C(C)N(C)C(=O)c1ccc(=O)n(C)n1 (stereo not drawn)	-6.04%
CCc1cnc(CNC(=O)NCCc2ccc(O)cc2)s1	47.9%
COC(=O)N1CCCCC1C(=O)N1CCN(c2cccnc2)CC1 (stereo not drawn)	-4.3%
CC(C)N(CC(N)=O)C(=O)CCC(=O)c1ccc(F)cc1F	-2.63%
Cn1c(N2CC[C@H](O)C2)nc2cc(C(N)=O)ccc21	21.4%
Cc1ccc(NC(=O)NCCn2cnc(C)c(C)c2=O)cc1F	1.89%
COc1c(C2CCCN2CC(=O)Nc2nccs2)c(C)nn1C (stereo not drawn)	7.38%
CC(C)C(CNC(=O)CCn1cncn1)N1CCc2ccccc2C1 (stereo not drawn)	0.687%
CCCOc1cc(CNC(=O)Nc2ccc(C)cc2)ccn1	1.3%
CCSc1cc(C(=O)N(C(C)C)C2CC2)ccn1	0.102%
CCN1CCN(c2ncnc3c2CCN(C(=O)C2CC2)C3)CC1	-7.12%
CN(C)C1CCN(c2cc(-c3ccccc3)nc3ccnn23)C1 (stereo not drawn)	-0.347%
CN(CCCC1CCCO1)C(=O)c1cccc(C#N)c1 (stereo not drawn)	10.9%
CNc1ccc(C2CN(c3cc(C)ncn3)CCO2)nc1 (stereo not drawn)	10.8%
COCC(C)NC(=O)N1CCN(S(C)(=O)=O)CC1 (stereo not drawn)	11.4%
Cc1ccc(C2(O)CCN(C(=O)CCn3ccc(=O)[nH]c3=O)CC2)nc1	1.66%
